RORgamma inh: inhibitors of mouse ROR gamma transcriptional activity; P51450; Drosophila S2 Gal4-RORgamma UAS-luciferase reporter, 20 h; Potency, µM (highest dose often 53.6 µM), inactives show top-dose activity change, negative = inhibition, usual class: inhibitors; 310,000 compounds, 5.4% hits; AID 2551; also: potency is read from the fitted curve at half-maximal effect; nearly all actives have a fitted effect of over 60% in size
Target sequence (P51450 whole entry, looked up, the tested form may be a part): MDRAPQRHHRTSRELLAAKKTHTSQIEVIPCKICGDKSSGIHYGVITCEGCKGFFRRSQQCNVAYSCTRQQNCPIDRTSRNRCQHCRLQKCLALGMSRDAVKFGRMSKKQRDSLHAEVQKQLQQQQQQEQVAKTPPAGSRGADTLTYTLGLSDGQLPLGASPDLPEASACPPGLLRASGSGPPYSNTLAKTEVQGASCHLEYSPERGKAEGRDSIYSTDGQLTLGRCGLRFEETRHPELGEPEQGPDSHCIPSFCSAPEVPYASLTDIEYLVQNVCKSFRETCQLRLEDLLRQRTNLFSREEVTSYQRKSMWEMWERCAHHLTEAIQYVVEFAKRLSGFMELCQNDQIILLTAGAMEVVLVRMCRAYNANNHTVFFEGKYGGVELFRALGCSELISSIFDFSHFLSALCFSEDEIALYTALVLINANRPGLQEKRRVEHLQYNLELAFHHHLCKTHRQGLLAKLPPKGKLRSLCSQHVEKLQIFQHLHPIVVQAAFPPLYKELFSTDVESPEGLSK
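Drosophila Schneider cells stably carrying a metallothionein-driven Gal4 DBD–ROR gamma fusion and a UAS-Photinus luciferase reporter were exposed to compound for 1 hr, then induced with copper sulfate (700 uM final) for 20 hr at ambient temperature before luminescence reading.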
Gal4-VP16 FLuc: Gal4-VP16 reporter inhibition counter-screen; Drosophila S2 Gal4-VP16 UAS-luciferase, luminescence, 20 h; Potency, µM (titrated, usually from 53.6 µM), for the others: at the top dose activity, negative = inhibition, actives largely listed as inhibitors; 310,000 compounds, 3.5% hits;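 also: Gal4-VP16 expression switched on by copper sulfate through the metallothionein promoter; potency is read from the fitted curve at half-maximal effect; nearly all actives have a fitted effect of over 50% in size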
DT40 TDP1 no CPT: qHTS for Inhibitors of human tyrosyl-DNA phosphodiesterase 1 (TDP1): qHTS in cells in absence of CPT; DT40 Tdp1-/- hTDP1 cells, no CPT, ATP luminescence, 48 h; Potency, µM (doses to about 46.2 µM), for the others: at the highest dose activity change, negative = growth inhibition, usual class: inhibitors; 420,000 compounds, 15% hits; AID 686978, 2013; also: potency is read from the fitted curve at half-maximal effect; nearly all actives have a fitted effect of over 55% in size
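Seeded 400 DT40-hTDP1 cells/well (vehicle DMSO, no 20 nM CPT); pinned compounds; ≥48 hr at 37 °C; CellTiter-Glo luminescence as viability measure.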
TDP1 cell CPT: growth inhibition of DT40 Tdp1-/-;hTDP1 cells with camptothecin (screen for TDP1 inhibitors). 420,000 compounds, 12% hits. chicken DT40 Tdp1-/-;hTDP1 cells + 20 nM CPT, ATP luminescence, 48 h. Potency, µM (top dose mostly 46.2 µM), for the others: at the highest dose activity change, negative = growth inhibition, hits mostly inhibitors; also: potency is read from the fitted curve at half-maximal effect; nearly all actives have a fitted effect of over 55% in size
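Cell growth measured by CellTiter-Glo luminescence after a minimum 48 h, 37 C compound exposure with 20 nM CPT in Tdp1-knockout DT40 cells stably expressing hTDP1, seeded 400/well; qHTS titration format.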
IL1B secr inh: inflammasome signaling inhibition, IL-1 beta readout; THP-1 LPS/ATP IL-1B secretion, AlphaLISA, 16 h; hits give low values; activity change, % at 57.5 µM; 360,000 compounds, 4.7% hits; AID 743279; in the data active = activity change below about -50%; inconclusive = mostly about -30% to -49%
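Secreted IL-1B measured by AlphaLISA bead assay after 16 h compound exposure of THP-1 cells; compounds (final up to 57.5 uM) added 1 h before LPS (250 ng/mL) and ATP (1.25 mM) stimulation; lower signal means less secretion.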
ELG1 repair inh: blocks ELG1-dependent DNA repair in HEK293T cells | 330,000 compounds, 2.3% hits | HEK293T ELG1-luciferase reporter, luminescence, 16 h; DNA damage induced by 5-fluorouridine | Potency, µM (doses to about 46.1 µM), for the others: at the highest dose activity change, negative = inhibition, actives largely listed as inhibitors; also: potency is read from the fitted curve at half-maximal effect; nearly all actives have a fitted effect of over 55% in size
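Step one: seed 2,000 cells per well. Step two: pin-transfer compound or DMSO alongside 5-fluorouridine. Step three: incubate 16 hr, 37 °C, 5% CO2. Step four: add ONE-Glo, wait 30 min, read luminescence.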
Starred values were filed as active, the others as inactive; i = inactive; ? = inconclusive; · = no result shown; [ ] = another dose, or the depositor's remark. Most compounds without a hit are left out; they make up all but 21% or so of the library. Unless noted, calls follow the shape of the dose curve; as a rule, active = well fitted curve in the direction sought with a large enough effect; inconclusive = small, poorly fitted or top-dose-only effect, or another doubt; inactive = no such curve, though single readings can be large; an effect the other way counts as inactive or inconclusive. % is scaled to controls: 0 for no effect and ±100 for the full control effect.

SMILES	RORgamma inh	Gal4-VP16 FLuc	DT40 TDP1 no CPT	TDP1 cell CPT	IL1B secr inh	ELG1 repair inh
COc1ccccc1-c1noc(CSc2nnc(Cc3ccccc3)n2-c2ccc(C)c(C)c2)n1	·	·	23.1µM*	16.4µM*	·	·
CCc1ccc(/C=N/NC(=O)c2nnn(-c3nonc3N)c2C(C)C)cc1	4.9%	-2.7%	18.4µM*	?	26.9	8.8%
CCCCN(CCCC)CCNC(=O)c1cc(-c2cccnc2)nc2ccc(S(=O)(=O)N3CCC(C)CC3)cc12	·	·	-2.0%	3.66µM*	·	·
C/C=C/c1ccc(OCCCNC(C)CC)c(OC)c1 (stereo not drawn)	7.1%	1.2%	-16.5%	1.2%	?	7.0%
COc1cccc(CC(=O)Nc2nc(-c3cccnc3)cs2)c1	17.1%[10 µM]	-5.5%	?	-2.6%	0.0	?
COC(=O)C[C@@H]1CC[C@@H](NC(=O)C2CCC2)[C@@H](CO)O1	·	·	-6.1%	-6.9%	1.7	·
Nc1nc(SCc2ccccn2)c2ncn(C3OC(CO)C(O)C3O)c2n1 (stereo not drawn)	·	·	-2.8%	-5.2%	28.7	·
COc1ccc(C)cc1NC(=O)CN1C(=O)COc2ccc(C)cc21	1.1%	-1.7%	0.1%	0.1%	-5.3	-10.0%
CC(O)(COc1ccccc1)c1ccc2c(c1)CN(Cc1cccc3ncccc13)CCO2 (stereo not drawn)	·	·	?	-11.3%[9.04 µM]	·	·
O=C(C[C@@H]1C/C=C/CC[C@H](Cc2ccc(F)cc2)C(=O)OC[C@@H](Cc2ccccc2)NC1=O)N[C@H](CO)Cc1ccccc1	·	·	?	?	4.0	-22.6%
Cc1ccc(S(=O)(=O)N2CCc3cc(C(=O)NCCc4ccccc4)ccc32)cc1	·	·	-28.2%	?	·	·
C[C@H](CO)N1C[C@H](C)[C@H](CN(C)Cc2ccc(Oc3ccccc3)cc2)Oc2cc(Br)ccc2S1(=O)=O	·	·	?	?	-24.5	·
CC(=O)c1ccc(S(=O)(=O)N(C)CC(=O)NCC2CCCCC2)cc1	?	0.1%	-17.0%	5.5%	14.6	-2.4%
CCN(CC)CCCNc1nc(SC)nc2sc3c(c12)CCN(C)C3	5.9%	-11.6%	·	·	·	?
COc1ccc(C)c2sc(NC(=O)c3ccc(S(=O)(=O)N4CCCCC4)cc3)nc12	·	·	-2.1%	-26.2%	·	·
Cc1nc2c(cnn2-c2ccccc2Cl)c(=O)n1-c1ccc(C(C)C)cc1	26.4%	-3.1%	20.6µM*	?	17.4	?
Cc1ccc(C(=O)CC(=O)c2cc(Cl)ccc2O)cc1	?	10µM*	4.61µM*	6.51µM*	43.2	?
CCOC(=O)c1ccc(NC(=O)c2nc[nH]c2C(=O)N[C@@H](C)CO)cc1	·	·	20.6µM*	-1.2%	?	·
CCc1ccccc1NC(=O)N1CCc2cc(OC)c(OC)cc2C1CC(=O)OC (stereo not drawn)	·	·	18.4µM*	?	·	·
CS(=O)(=O)N1CCN(c2ncnc3c2cnn3-c2ccccc2)CC1	27.6%	-3.6%	-21.6%	-20.5%	·	20.8%
CC(=O)Nc1ccc(S(=O)(=O)NCCOc2ccc(Cl)cc2C)cc1	?	5.01µM*	13µM*	23.1µM*	-17.5	?
O=C(NCc1csc(-c2cccs2)n1)Nc1ccc(F)cc1F	19.9%	-7.5%	11.6µM*	?	-7.6	-4.0%
CCC(C)(C)C1CCC2(CC1)NC(=O)N(CC(=O)N(C)Cc1ccc(OC(F)F)cc1)C2=O (stereo not drawn)	·	·	7.31µM*	-96.8%	-4.3	-17.9%
CCOC(=O)c1ccc(NC(=O)c2ccc3c(c2)CCN3S(=O)(=O)c2ccc(Cl)cc2)cc1	·	·	?	7.31µM*	·	·
Cc1sc2nc(SCC(=O)N3CC(C)OC(C)C3)n(C)c(=O)c2c1C (stereo not drawn)	57.9%	3.8%	13µM*	?	9.6	?
SMILES	RORgamma inh	Gal4-VP16 FLuc	DT40 TDP1 no CPT	TDP1 cell CPT	IL1B secr inh	ELG1 repair inh
CCN(CC)c1nc(-c2ccccc2)ncc1S(=O)(=O)c1ccc(C)cc1	?	4.8%	16.4µM*	?	0.0	-25.3%
CCOC(=O)C(C)(C)N(Cc1cccc(C)c1)S(=O)(=O)c1ccc(Cl)c([N+](=O)[O-])c1	-19.2%	?	14.6µM*	23.1µM*	?	11.4%
CCC(=O)N1N=C(c2ccc(NS(=O)(=O)c3ccc(C)cc3)cc2)CC1c1ccco1 (stereo not drawn)	·	·	13µM*	?	?	?
CCN1C(=O)/C(=C\C=C\c2ccccc2[N+](=O)[O-])SC1=S	42.1%	17.5%	11.6µM*	25.9µM*	-20.5	1.1%
O=[N+]([O-])c1ccc(OCCCCN2CCCCC2)cc1	-41.3%	-0.8%	-0.8%	-0.6%	7.5	10.3%
Cc1cc(C(=O)Nc2cccc(-c3nc(CNC(=O)c4cnccn4)c(C)o3)c2)c(C)o1	·	·	?	3.6%[9.04 µM]	·	·
COc1cccc(C2=CC(c3ccc(N(C)C)cc3)n3nnnc3N2)c1 (stereo not drawn)	-37.9%	4.1%	13µM*	20.6µM*	-3.4	17.3%
COCCN1C(=O)c2oc3ccc(C)cc3c(=O)c2C12C(=O)N(C)c1ccccc12 (stereo not drawn)	·	·	-2.0%	6.3%	·	·
ClCc1nc2ccccc2n1Cc1ccccc1	15.7%	-6.0%	7.31µM*	10.3µM*	-2.4	-17.0%
Cc1ccc(N2CC(NC(=O)C3CCCC3)CC2=O)cc1 (stereo not drawn)	·	·	-11.5%	-17.9%	·	·
CCCN(CCC)C(=O)Cn1c(=O)n(-c2ccc(CC)cc2)c(=O)c2ccc(C(=O)NCCc3ccccc3)cc21	·	·	7.31µM*	11.6µM*	·	·
N#C/C=C(/N)N1CCN(c2ccc(Cl)c(Cl)c2)CC1	?	9.1%	16.4µM*	?	?	-0.1%
CC(Sc1nc2ccccc2s1)C(=O)N(C)Cc1ccccc1 (stereo not drawn)	?	17.4%	-27.0%	-5.4%	-66.8*	-20.7%
O=C(c1ccc(F)cc1)N1CCCN(c2nc(-c3ccccc3)ns2)CC1	14.4%	11.6%	-18.5%	?	-12.6	?
COc1ccc(CNc2ncnc3ccc(-c4ccc5c(c4)OCO5)cc23)c(OC)c1	?	1.8%	-15.0%	?	·	·
Cc1ccc(-n2nnc(-c3cccnc3)n2)cc1	·	·	?	?	10.8	·
Cc1ccc(CSc2ccc3nnc(-c4ccccn4)n3n2)cc1	13.1%	2.2%	16.4µM*	11.6µM*	-10.0	-3.0%
